# In PubChem BioAssay AID1568 (National Center for Advancing Translational Sciences (NCATS), 2009):
# Results filed as inconclusive are left out. Entries that show only a call come without a potency. Active and inactive are the calls of the source. Calls come from the whole dose curve; as a rule, active = well fitted curve in the direction sought with a large enough effect; inconclusive = small, poorly fitted or top-dose-only effect, or effect the other way, or another doubt; inactive = no such curve, though single readings can be large or run the other way.
# Assay: Cell Viability Secondary Assay to Characterize qHTS Inhibitors of the Interaction of Thyroid Hormone Receptor and Steroid Receptor Coregulator 2
# Conditions: cell viability counter-screen, qHTS titration; series mostly up to 29.9 µM
# Text: NIH Molecular Libraries Probe Production Network [MLPCN]
# NIH Chemical Genomics Center [NCGC]
# Assay Provider: R. Kip Guy, St. Jude Children's Research Hospital
# Thyroid receptor (TR) regulates many homeostatic processes including basal metabolism, cardiovascular function, body weight, and lipid trafficking. TR modulators are potential therapeutics for obesity and hyperlipidemias but current thyroid analogs have undesirable side effects, particularly cardiac stimulation. This secondary assay characterized selected actives identified in the qHTS for Inhibitors of the Interaction of Thyroid Hormone Receptor and Steroid Receptor Coregulator 2. The human follicular thyroid carcinoma cell line WRO (kindly provided by Dr. M. D. Ringel) stably expresses TRbeta and a luciferase reporter gene fused to TR response element. The effect of compounds on the viability of these cells was assessed by measuring ATP levels. Compounds that reduce cell viability are likely cytotoxic.
# NCGC Assay Protocol Summary:
# Cells were maintained in RPMI 1640 culture medium supplemented with 10% heat-inactivated FBS, 0.33 mg/ml hygromycin, 0.33 mg/ml geneticin, 50 units/ml penicillin, 50 ug/ml streptomycin. Cells were harvested and resuspended at 330,000 cells/ml in assay medium (50% DMEM 50% F-12 medium without Phenol-Red (Cellgro #16-405-CV), L-glutamine, 10% heat inactivated and charcoal treated FBS, 100 uM non-essential amino acid, 50 units/ml penicillin, 50 ug/ml streptomycin). Cells were dispensed at 10,000 cells/30 ul/well into 384 well plates (Corning 3917) and incubated 12 h at 37 C and 5% CO2. Compounds and T3 (100nM final concentration) were added using a pin tool and plates were incubated 16 h incubation at 37 C and 5% CO2. Following incubation, plates were equilibrated at ambient temperature for 30 min, 20 ul of CellTiter-Glo (Promega) was added and luminescence was detected by an EnVision (PerkinElmer).
row,Compound,Potency
1,Cc1cccc(Cn2c(C(=O)OC(C)C)cc3c2ccn3C)c1,inactive
2,CC1(C)C(N(O)C(=O)Nc2ccc(Cl)cc2)N(c2ccc(Cl)cc2)C(=O)N1CC(=O)NN (centres undefined),inactive
3,CC1=NN(Cc2ccccc2)C(=O)C1,inactive
4,O=C(O)[C@H]1CN(CCCP(=O)(O)O)CCN1,inactive
5,CN(C)c1cc(Cl)c2nonc2c1N,inactive
6,CCC(C)NC(=O)COC(=O)c1csc2c1CCCC2 (centres undefined),inactive
7,COc1cc(NC(C)CCCN)c2ncccc2c1 (centres undefined),22.4 µM (active)
8,CC(=O)c1cccc(NC(=O)COC(=O)c2ccc(S(C)(=O)=O)c([N+](=O)[O-])c2)c1,inactive
9,CN(C(=S)Nc1cccnc1)c1ccc(O)cc1,inactive
10,Nc1c(C(=O)NCc2ccco2)c2nc3ccccc3nc2n1CCc1ccccc1,inactive
11,CCCCOc1ccc(C(=O)CCN2CCOCC2)cc1,inactive
12,COc1ccc(C(=O)/C=C/Nc2ccc(S(=O)(=O)Nc3ncccn3)cc2)cc1,inactive
13,COn1c2c(c3c4nonc4ccc31)CCCC2,inactive
14,Cc1nc2ccccc2n2c(O)c(CC(=O)O)cc12,inactive
15,CC(=O)NC1N=C(C)N(c2ccccc2)C1=O (centres undefined),inactive
16,CCCc1nc2c(=O)n(C)c(=O)nc-2n(C)n1,0.794 µM (active)
17,O=C(/C=C/c1ccco1)NC(=S)Nc1cc(C(F)(F)F)ccc1N1CCOCC1,inactive
18,Cn1c(=O)[nH]c2nnc(-c3ccc(Cl)c(Cl)c3)nc2c1=O,inactive
19,O=C(O)C1C2C=CC(O2)C1C(=O)Nc1ccc(S(=O)(=O)N2CCc3ccccc32)cc1 (centres undefined),inactive
20,Cc1[nH][nH]c(=O)c1C(c1ccc(-c2ccccc2C(=O)O)o1)c1c(C)[nH][nH]c1=O,inactive

row,Compound,Potency
1,CC1(C)CC(=O)C(N=Nc2cccc(S(=O)(=O)N3CCOCC3)c2)=C(O)C1,inactive
2,N/C(Cc1cccc2ccccc12)=N\OC(=O)c1cccs1,inactive
3,COC(=O)c1ccccc1-c1ccc(C(c2c(C)[nH][nH]c2=O)c2c(C)[nH][nH]c2=O)o1,inactive
4,Cc1ccc(OC(=S)Nc2ccc(O)cc2)cc1,inactive
5,C/C(=C\C(=O)c1ccccc1)Nc1ccc(O)cc1,inactive
6,Cc1cc2c(NC(=O)Nc3ccccc3)cccc2nn1,inactive
7,Cc1cc(N=Cc2c(O)ccc3ccccc23)no1,inactive
8,Nc1cccnc1Sc1cc(Cl)c(Cl)cc1Cl,inactive
9,CN1c2ccccc2C(C)(C)C12C=Nc1c(cc(N3CCOCC3)c3ccccc13)O2 (centres undefined),inactive
10,Oc1ccc2ccccc2c1C=NC12CN3CCN(CN(C3)C1)C2,inactive
11,COc1ccc(-c2nc(CS(=O)CC(=O)NCc3ccccn3)c(C)o2)cc1 (centres undefined),inactive
12,Cn1cc(/C=C2\SC(=S)N(NC(=O)c3ccccc3)C2=O)c2ccccc21,inactive
13,Cn1c(CCN2CCCCC2)nc2cc(NS(=O)(=O)c3ccc(Cl)cc3)ccc21,inactive
14,CCOc1ccc(NC(=O)C(c2ccccn2)N(C(=O)CCl)c2ccc(F)cc2)cc1 (centres undefined),inactive
15,C=CC(=O)OCCOc1ccccc1,inactive
16,CCC(NC(=O)Nc1ccc(O)cc1)(C(F)(F)F)C(F)(F)F,inactive
17,CN(CCO)c1nc(N)c2c(N)nc3c(c2c1C#N)CC(=O)N3C1CCCC1,inactive
18,Nc1cc(-c2ccncc2)c[nH]c1=O,inactive
19,CCOc1cc(C(c2c(C)[nH][nH]c2=O)c2c(C)[nH][nH]c2=O)ccc1OC(=O)c1cccc([N+](=O)[O-])c1,inactive
